From PubChem BioAssay (NCATS)
Inconclusive results are not listed. Activity calls are given as the source filed them. Calls come from the whole dose curve; as a rule, active = well fitted cell-killing curve with a large enough effect; inconclusive = small, poorly fitted or top-dose-only effect, or effect the other way; inactive = flat fitted curve, though single readings scatter. Where a SMILES comes first, the peptide text is derived from it. The star is where a group is joined. AFC = O=c1cc(C(F)(F)F)c2ccc(N*)cc2o1

Tests used:
Test in all cases: Primary qHTS to identify gynecologic anti-cancer compounds using libraries of approved drugs and bioactive compounds (AID 1345084); note: nearly all actives have a fitted effect of over 55% in size
Details in all cases: Gynecologic cancer cell panel viability, ATPlite luminescence, 48 h; series mostly up to 57.5 µM
C33A = test system: C33A
How it was run: (§1)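 48 h compound exposure at 37 C, 5% CO2; five-point qHTS. ATPlite luminescence readout of cell ATP.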

CAOV3 = test system: CAOV3
How it was run: as §1

CASKI = test system: CASKI
How it was run: as §1

Measured: Potency

CC(=O)OCCC(C)CCC1C(C)(O)CCC2C(C)(C)CCCC21C (centres undefined)
inactive: C33A | CAOV3 | CASKI

CCn1cc(C2=NOC(C(=O)Nc3c(C)n(C)n(-c4ccccc4)c3=O)C2)c(C)n1 (centres undefined)
inactive: C33A | CAOV3 | CASKI

CC(CO[C@@H]1O[C@H](COC(=O)/C=C/c2ccc(O)c(O)c2)[C@@H](O)[C@H](O)[C@H]1O)C1(O)COC(=O)C1 (some centres undefined)
inactive: C33A | CAOV3 | CASKI

COc1cc(C2OCC3C(c4ccc(OC5OC(CO)C(O)C(O)C5O)c(OC)c4)OCC23)ccc1O (centres undefined)
inactive: C33A | CAOV3 | CASKI

CC(=O)N[C@@H](CC(C)C)C(=O)N[C@@H](CCC(=O)O)C(=O)N[C@@H](CCC(=O)O)C(=O)N[C@@H](CC(=O)O)C(=O)Nc1ccc2c(C(F)(F)F)cc(=O)oc2c1 (Ac-LEED-{AFC})
inactive: C33A | CAOV3 | CASKI

CC(C)(O)C1CCC2(C)C3C(O)C4C(C13)C42CO (centres undefined)
inactive: C33A | CAOV3 | CASKI

COc1cc(N2CCC(O)CC2)ccc1Nc1cc(Nc2ccccc2S(=O)(=O)C(C)C)c2cc[nH]c2n1
inactive: C33A | CAOV3 | CASKI

CCCCN(CCCC)C(=O)CN1C[C@H](c2ccc3c(c2)OCO3)[C@@H](C(=O)O)[C@@H]1c1ccc(OC)cc1
inactive: C33A | CAOV3 | CASKI

C=C(C(=O)O)C1CCC(C)C2CCC(=O)OC2(C)C1 (centres undefined)
inactive: C33A | CAOV3 | CASKI

OC[C@H]1O[C@@H](Oc2ccc3c(c2)OC[C@H]2c4cc5c(cc4O[C@@H]32)OCO5)[C@H](O)[C@@H](O)[C@@H]1O
inactive: C33A | CAOV3 | CASKI

C=C/C=C/[C@@H]1OC[C@H](/C=C/C=C/C)[C@H]1O
inactive: C33A | CAOV3 | CASKI

O=C(NCC(=O)N1CC[C@H](NC2CCC(O)(c3ccc(-c4ncccn4)cn3)CC2)C1)c1cccc(C(F)(F)F)c1 (some centres undefined)
inactive: C33A | CAOV3 | CASKI

CC(C)(O)c1ccc2c(c1)C(=O)CC1[C@](C)(CO)CCC[C@]21C (some centres undefined)
inactive: C33A | CAOV3 | CASKI

C[C@]1(O)CC[C@@H]2C(C(=O)O)=CO[C@@H](O[C@@H]3O[C@H](COC(=O)c4ccc(O)cc4)[C@@H](O)[C@H](O)[C@H]3O)[C@@H]21
inactive: C33A | CAOV3 | CASKI

O=C1NC(Cc2ccc(O)cc2)C(=O)N2CCCC12 (centres undefined)
inactive: C33A | CAOV3 | CASKI

CCOc1nc2cccc(C(=O)O)c2n1Cc1ccc(-c2ccccc2-c2noc(=O)[nH]2)cc1
inactive: C33A | CAOV3 | CASKI

O=C1[C@H](O[C@@H]2O[C@H](CO)[C@@H](O)[C@H](O)[C@H]2O)Oc2ccccc2N1O
inactive: C33A | CAOV3 | CASKI

CC(=O)C1CCC2(C)C3=C(CCC12C)C1(C)CCC(=O)C(C)(C)C1CC3 (centres undefined)
inactive: C33A | CAOV3 | CASKI

CCCCNC(=O)[C@@H]1Cc2ccccc2N1C(=O)[C@@H](N)CC
inactive: C33A | CAOV3 | CASKI

COc1ccccc1-n1c(SCC(=O)Nc2nc3ccc(C)cc3s2)nc2c(c1=O)SCC2
inactive: C33A | CAOV3 | CASKI

CC(C)C(C#N)O[C@@H]1O[C@H](CO[C@@H]2OC[C@](O)(CO)[C@H]2O)[C@@H](O)[C@H](O)[C@H]1O (some centres undefined)
inactive: C33A | CAOV3 | CASKI

O=C(COc1ccc(Cl)cc1)NC1CCC(NC(=O)COc2ccc(Cl)cc2)CC1 (centres undefined)
inactive: C33A | CAOV3 | CASKI

COc1ccc(/C=C/C(=O)O[C@H]2[C@@H]3C=CO[C@@H](O[C@@H]4O[C@H](CO)[C@@H](O)[C@H](O)[C@H]4O)[C@@H]3[C@@]3(CO)O[C@@H]23)cc1O
inactive: C33A | CAOV3 | CASKI
